The assay concerns V-C8 (BRCA2-deficient hamster cells). The experiment in a line: normalised cell viability (fraction of plate median); higher = more viable cells (less toxic). Conditions: 5 µM. A digest of the protocol: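 Hamster V-C8 cells with and without restored BRCA2 were exposed in 96-well plates to library drugs at 5 μM for 3 days (screen 1) or 6 days (screen 2). Cell viability was scored by resazurin assay, then median-plate normalised, averaging triplicate wells.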

Structures can show the parent of a compound that is named as a salt. ± gives the standard deviation of the averaged measurements. Over roughly 1,300 compounds, “normalised cell viability” has its median near 1; the lowest 2% begin near 0.14. The full list was thinned out, with the lowest values kept by preference.

As to `Cc1ccccc1C(OCCN(C)C)c1ccccc1` (stereo not drawn) [Orphenadrine hydrochloride], the normalised cell viability reads like this: (treatment time: 3 days) 1.05 ± 0.14; (treatment time: 6 days) 0.964 ± 0.14.
For `O=C(O)c1cc(/N=N/c2ccc(S(=O)(=O)Nc3ccccn3)cc2)ccc1O` [Sulfasalazine] the same measures were 1.03 ± 0.056 and 0.993 ± 0.046.
On the same counts, the results for `CCCCc1cc2ccccc2c(OCCN(C)C)n1` [Dimethisoquin hydrochloride] are 1.03 ± 0.087 and 1.04 ± 0.05.
`COc1cccc2c1C(=O)c1c(O)c3c(c(O)c1C2=O)C[C@@](O)(C(C)=O)C[C@@H]3O[C@H]1C[C@H](N)[C@H](O)[C@H](C)O1` [Daunorubicin hydrochloride]: the normalised cell viability reads like this: (treatment time: 3 days) 0.141 ± 0.011; (treatment time: 6 days) 0.124 ± 0.0055.
As to `CC(=O)N(O)CCCCCNC(=O)CCC(=O)N(O)CCCCCNC(=O)CCC(=O)N(O)CCCCCN` [Deferoxamine mesylate], the normalised cell viability is, setting by setting: (treatment time: 3 days) 0.305 ± 0.021; (treatment time: 6 days) 0.198 ± 0.011.
For `CCOc1ccc2c(c1)C(C)=CC(C)(C)N2` [Ethoxyquin] the same measures were 0.883 ± 0.014 and 1.2 ± 0.26.
On the same counts, the results for `COC(=O)Nc1nc2cc(C(=O)c3ccc(F)cc3)ccc2[nH]1` [Flubendazol] are 0.148 ± 0.019 and 0.16 ± 0.0047.
Turning to `COC(=O)Nc1nc2cc(C(=O)c3ccccc3)ccc2[nH]1` [Mebendazole], the normalised cell viability (treatment time: 3 days) came out at 0.164 ± 0.0056 and the normalised cell viability (treatment time: 6 days) is 0.13 ± 0.0086.
On the same counts, the results for `CC1=Nc2ccc(Cl)cc2S(=O)(=O)N1` [Diazoxide] are 0.95 ± 0.024 and 1.01 ± 0.054.
As for `CC(C)NCC(O)c1ccc(O)c(O)c1` (single isomer, unassigned; (-)) [(-)-Isoproterenol hydrochloride], the normalised cell viability runs as follows: (treatment time: 3 days) 1 ± 0.035; (treatment time: 6 days) 0.952 ± 0.015.
For `C#C[C@]1(O)CC[C@H]2[C@@H]3CCC4=CCCC[C@@H]4[C@H]3CC[C@@]21C` [Lynestrenol] the same measures were 1.1 ± 0.046 and 1.12 ± 0.063.
The molecule `CCN(CC)CCOC(=O)C(Cc1cccc2ccccc12)CC1CCCO1` (stereo not drawn) [Nafronyl oxalate] registered a normalised cell viability (treatment time: 3 days) of 0.1613 ± 0.00033 and a normalised cell viability (treatment time: 6 days) of 0.14 ± 0.0088.
On to `COCCOC(=O)C1=C(C)NC(C)=C(C(=O)OC/C=C/c2ccccc2)C1c1cccc([N+](=O)[O-])c1` (stereo not drawn) [Cilnidipine], for which the normalised cell viability reads like this: (treatment time: 3 days) 0.98 ± 0.03; (treatment time: 6 days) 1.01 ± 0.015.
Consider `CCN(CC)CCOC(=O)C(c1ccccc1)c1ccccc1` [Adiphenine hydrochloride], for which the normalised cell viability by setting is: (treatment time: 3 days) 0.976 ± 0.021; (treatment time: 6 days) 1.02 ± 0.039.
On the same counts, the results for `Nc1c2ccccc2nc2ccccc12` [Aminacrine] are 0.127 ± 0.015 and 0.164 ± 0.015.
On the same counts, the results for `CC1=C(C(=O)O)N2C(=O)[C@@H](NC(=O)[C@H](N)c3ccccc3)[C@H]2SC1` [Cephalexin monohydrate] are 1.25 ± 0.026 and 1.09 ± 0.1.
With `c1ccc(CNc2ncnc3nc[nH]c23)cc1` [Aminopurine, 6-benzyl], the normalised cell viability is, setting by setting: (treatment time: 3 days) 0.947 ± 0.1; (treatment time: 6 days) 0.94 ± 0.075.
On to `N=C(N)c1ccc(OCCCCCOc2ccc(C(=N)N)cc2)cc1` [Pentamidine isethionate], for which the normalised cell viability worked out at 0.596 ± 0.07 (treatment time: 3 days) and 0.597 ± 0.085 (treatment time: 6 days).
For `CC(=O)NC[C@H]1CN(c2ccc(N3CCOCC3)c(F)c2)C(=O)O1` [Linezolid] the same measures were 1.04 ± 0.039 and 0.972 ± 0.047.
For `OCCN1CCN(CC/C=C2/c3ccccc3Sc3ccc(Cl)cc32)CC1` [Zuclopenthixol hydrochloride] the same measures were 0.605 ± 0.014 and 0.61 ± 0.032.
For `COC(=O)Nc1nc2cc(Sc3ccccc3)ccc2[nH]1` [Fenbendazole] the same measures were 0.187 ± 0.0098 and 0.181 ± 0.013.
Turning to `O=C1C=CC(=O)c2c1ccc1c2ccc2ccccc21` [Chrysene-1,4-quinone], the normalised cell viability is, setting by setting: (treatment time: 3 days) 1.02 ± 0.061; (treatment time: 6 days) 1.06 ± 0.12.
For `CC(C)(C)C(=O)OCOC(=O)[C@@H]1N2C(=O)[C@@H](NC(=O)[C@H](N)c3ccccc3)[C@H]2SC1(C)C` [Pivampicillin] the same measures were 1.02 ± 0.075 and 1.01 ± 0.1.
With `Cc1cc(NC(=O)C2=C(O)c3ccccc3S(=O)(=O)N2C)no1` [Isoxicam], the normalised cell viability reads like this: (treatment time: 3 days) 1.04 ± 0.06; (treatment time: 6 days) 1.06 ± 0.042.
For `Cc1ccccc1N1C(=O)c2cc(S(N)(=O)=O)c(Cl)cc2NC1C` (stereo not drawn) [Metolazone] the same measures were 1.11 ± 0.073 and 1.06 ± 0.07.
On the same counts, the results for `CC(=O)OC[C@H]1O[C@@H]([S-])[C@H](OC(C)=O)[C@@H](OC(C)=O)[C@@H]1OC(C)=O.CCP(CC)CC.[Au+]` [Auranofin] are 0.117 ± 0.0046 and 0.141 ± 0.0027.
For the molecule `CN[C@H](CC(C)C)C(=O)N[C@H]1C(=O)N[C@@H](CC(N)=O)C(=O)N[C@H]2C(=O)N[C@H]3C(=O)N[C@H](C(=O)N[C@H](C(=O)O)c4cc(O)cc(O)c4-c4cc3ccc4O)[C@H](O)c3ccc(c(Cl)c3)Oc3cc2cc(c3O[C@@H]2O[C@H](CO)[C@@H](O)[C@H](O)[C@H]2O[C@H]2C[C@](C)(N)[C@H](O)[C@H](C)O2)Oc2ccc(cc2Cl)[C@H]1O` [Vancomycin hydrochloride], the normalised cell viability by setting is: (treatment time: 3 days) 0.159 ± 0.01; (treatment time: 6 days) 0.141 ± 0.0064.
On the same counts, the results for `CC(CN(C)C)C(C)(O)Cc1ccc(Cl)cc1` (stereo not drawn) [Clobutinol hydrochloride] are 1.05 ± 0.13 and 1.11 ± 0.064.
Turning to `CC(C)NCC(O)c1ccc(O)c(O)c1` (single isomer, unassigned; (+)) [(+)-Isoproterenol (+)-bitartrate salt], the normalised cell viability by setting is: (treatment time: 3 days) 1.028 ± 0.0063; (treatment time: 6 days) 0.926 ± 0.063.
On the same counts, the results for `O=C1NCN(c2ccccc2)C12CCN(CCCC(c1ccc(F)cc1)c1ccc(F)cc1)CC2` [Fluspirilen] are 0.472 ± 0.045 and 0.235 ± 0.12.
Consider `CC(C)Cn1cnc2c(N)nc3ccccc3c21` [Imiquimod], for which the normalised cell viability by setting is: (treatment time: 3 days) 1.11 ± 0.044; (treatment time: 6 days) 1.02 ± 0.064.
As to `Cc1ncc(C[n+]2csc(CCO)c2C)c(N)n1` [Thiamine hydrochloride], the normalised cell viability (treatment time: 3 days) is 1.05 ± 0.029 and the normalised cell viability (treatment time: 6 days) worked out at 1.05 ± 0.016.
On the same counts, the results for `CCN(CC)C(=O)/C(C#N)=C/c1cc(O)c(O)c([N+](=O)[O-])c1` [Entacapone] are 0.957 ± 0.024 and 1.06 ± 0.059.
For `Cc1nc(=O)c2cc(CN(C)c3ccc(C(=O)N[C@@H](CCC(=O)O)C(=O)O)s3)ccc2[nH]1` [Raltitrexed] the same measures were 0.332 ± 0.028 and 0.432 ± 0.075.

Source of the values: the supplement of paper PMC6609913.
